The full data set covers some 7,900 targets. This sample favours those with a hit. About 0.6% of all pairs of compound and target were hits.
Legend:
Test in all cases: log2 fold change, soluble protein after heating vs DMSO (PISA); higher = thermal stabilisation; K562 cells, 10 uM, 30 min; active = over 0.2 and 3.5 SD of the protein, either way, in both replicates (recomputed)
IRAK-1-4 Inhibitor I = compound: C1COCCN1CCN2C3=CC=CC=C3N=C2NC(=O)C4=CC(=CC=C4)[N+](=O)[O-] [IRAK-1-4 Inhibitor I]
Procedure, shortened: (§1)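 For each measurement, 10 μM compound was applied for 30 min to K562 cells at 2×10^6 cells/mL. Aliquots were heated for 3 min across 48°C-58°C, pooled, and extracted in PBS with 0.5% NP-40 at 4°C; the supernatant after 21,000xg for 90 min was soluble protein. This was quantified by TMTpro 16plex LC-MS/MS with channel sums equalised, and thermal stability was reported relative to control samples from duplicates, on a log2 fold-change scale.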

ibrutinib = compound: C=CC(=O)N1CCC[C@@H](n2nc(-c3ccc(Oc4ccccc4)cc3)c3c(N)ncnc32)C1 [ibrutinib]
Procedure, shortened: as §1

[1] = compound: CC(=O)c1cnc2ccc(-c3cc(Cl)c(O)c(Cl)c3)nc2c1N[C@H]1CC[C@H](CN(C)C)CC1
Procedure, shortened: as §1

ralimetinib = compound: CC(C)(C)Cn1c(N)nc2ccc(-c3[nH]c(C(C)(C)C)nc3-c3ccc(F)cc3)nc21 [ralimetinib]
Procedure, shortened: as §1

[2] = compound: CC(C)(O)CC(=O)NCCn1ccc2ncnc(Nc3ccc(Oc4cccc(C(F)(F)F)c4)c(Cl)c3)c21
Procedure, shortened: as §1

[3] = compound: CC(C)C1=C2N=C(C=C(N2N=C1)NCC3=CC=CC=C3)NCCCCCCN
Procedure, shortened: as §1

[4] = compound: CC(C)C[C@@H](C=O)NC(=O)[C@H](CC(C)C)NC(=O)[C@H](CC(C)C)NC(=O)OCc1ccccc1
Procedure, shortened: as §1

pinometostat = compound: CC(C)N(C[C@H]1O[C@@H](n2cnc3c(N)ncnc32)[C@H](O)[C@@H]1O)[C@H]1C[C@@H](CCc2nc3cc(C(C)(C)C)ccc3[nH]2)C1 [pinometostat]
Procedure, shortened: as §1

[5] = compound: CC1=C(C(CC(=O)N1)C2=CC=C(C=C2)C(F)(F)F)C(=O)NC3=C(C=C4C(=C3)C=NN4)F
Procedure, shortened: as §1

[6] = compound: CC1=C(C2=C(C=C1)C(=O)C3=CC=CC=C3N2CCCN)C
Procedure, shortened: as §1

[7] = compound: CC1=C(C=C(C=C1)NC(=O)C2=CC(=CC=C2)C(C)(C)C#N)NC3=CC4=C(C=C3)N=CN(C4=O)C
Procedure, shortened: as §1

[8] = compound: CC1=C(C=C(C=C1)NC(=O)C2=CC(=CC=C2)N(C)C)NC(=O)C3=CC=C(C=C3)O
Procedure, shortened: as §1

[9] = compound: CC1=CC=C(C=C1)SC2=C3C=C(SC3=CN=C2)C(=O)N
Procedure, shortened: as §1

[10] = compound: CC1=NC(=CC=C1)C2=C(N=C(N2)C(C)(C)C)C3=CC4=NC=CN=C4C=C3
Procedure, shortened: as §1

Nexturastat A = compound: CCCCN(Cc1ccc(C(=O)NO)cc1)C(=O)Nc1ccccc1 [Nexturastat A]
Procedure, shortened: as §1

vemurafenib = compound: CCCS(=O)(=O)Nc1ccc(F)c(C(=O)c2c[nH]c3ncc(-c4ccc(Cl)cc4)cc23)c1F [vemurafenib]
Procedure, shortened: as §1

[11] = compound: CCCS(=O)(=O)Nc1ccc(F)c(C(=O)c2c[nH]c3ncc(Cl)cc23)c1F
Procedure, shortened: as §1

[12] = compound: CCCc1cc(C)[nH]c(=O)c1CNC(=O)c1cc(-c2ccnc(N3CCN(C)CC3)c2)cc2c1cnn2C(C)C
Procedure, shortened: as §1

givinostat = compound: CCN(CC)Cc1ccc2cc(COC(=O)Nc3ccc(C(=O)NO)cc3)ccc2c1 [givinostat]
Procedure, shortened: as §1

barasertib = compound: CCN(CCCOc1ccc2c(Nc3cc(CC(=O)Nc4cccc(F)c4)[nH]n3)ncnc2c1)CCOP(=O)(O)O [barasertib]
Procedure, shortened: as §1

UniProt P46019, sequence (P46019 whole entry, looked up): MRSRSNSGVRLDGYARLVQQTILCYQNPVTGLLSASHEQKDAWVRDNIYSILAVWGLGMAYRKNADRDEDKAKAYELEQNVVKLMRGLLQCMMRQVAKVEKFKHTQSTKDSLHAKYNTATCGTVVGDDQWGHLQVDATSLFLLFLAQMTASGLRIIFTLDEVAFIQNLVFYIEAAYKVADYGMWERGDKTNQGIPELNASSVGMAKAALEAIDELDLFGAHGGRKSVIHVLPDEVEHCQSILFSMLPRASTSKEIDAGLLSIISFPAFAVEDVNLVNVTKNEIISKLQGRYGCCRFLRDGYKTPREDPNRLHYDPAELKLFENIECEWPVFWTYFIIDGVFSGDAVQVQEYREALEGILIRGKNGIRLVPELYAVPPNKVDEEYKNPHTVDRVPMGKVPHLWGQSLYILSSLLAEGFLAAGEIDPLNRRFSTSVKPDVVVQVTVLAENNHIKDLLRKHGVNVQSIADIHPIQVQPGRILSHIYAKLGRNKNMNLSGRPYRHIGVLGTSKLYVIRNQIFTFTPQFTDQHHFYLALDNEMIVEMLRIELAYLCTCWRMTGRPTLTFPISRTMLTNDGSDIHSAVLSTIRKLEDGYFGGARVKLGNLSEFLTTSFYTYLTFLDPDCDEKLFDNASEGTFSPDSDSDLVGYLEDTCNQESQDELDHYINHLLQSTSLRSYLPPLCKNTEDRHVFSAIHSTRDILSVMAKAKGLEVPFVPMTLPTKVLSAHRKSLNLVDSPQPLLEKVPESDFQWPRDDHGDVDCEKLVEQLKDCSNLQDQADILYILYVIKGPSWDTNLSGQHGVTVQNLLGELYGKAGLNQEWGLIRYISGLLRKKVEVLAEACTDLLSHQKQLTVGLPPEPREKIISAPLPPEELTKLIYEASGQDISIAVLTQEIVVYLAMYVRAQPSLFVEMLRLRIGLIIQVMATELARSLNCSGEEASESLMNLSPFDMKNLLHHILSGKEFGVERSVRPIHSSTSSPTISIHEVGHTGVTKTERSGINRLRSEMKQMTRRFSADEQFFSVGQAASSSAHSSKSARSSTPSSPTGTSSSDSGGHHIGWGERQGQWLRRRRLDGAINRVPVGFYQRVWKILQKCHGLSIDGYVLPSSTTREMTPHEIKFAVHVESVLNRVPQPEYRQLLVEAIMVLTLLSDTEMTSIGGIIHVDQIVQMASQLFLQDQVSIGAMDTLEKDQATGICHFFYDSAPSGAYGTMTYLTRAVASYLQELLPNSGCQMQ
UniProt Q9UHX1, sequence (Q9UHX1 whole entry, looked up): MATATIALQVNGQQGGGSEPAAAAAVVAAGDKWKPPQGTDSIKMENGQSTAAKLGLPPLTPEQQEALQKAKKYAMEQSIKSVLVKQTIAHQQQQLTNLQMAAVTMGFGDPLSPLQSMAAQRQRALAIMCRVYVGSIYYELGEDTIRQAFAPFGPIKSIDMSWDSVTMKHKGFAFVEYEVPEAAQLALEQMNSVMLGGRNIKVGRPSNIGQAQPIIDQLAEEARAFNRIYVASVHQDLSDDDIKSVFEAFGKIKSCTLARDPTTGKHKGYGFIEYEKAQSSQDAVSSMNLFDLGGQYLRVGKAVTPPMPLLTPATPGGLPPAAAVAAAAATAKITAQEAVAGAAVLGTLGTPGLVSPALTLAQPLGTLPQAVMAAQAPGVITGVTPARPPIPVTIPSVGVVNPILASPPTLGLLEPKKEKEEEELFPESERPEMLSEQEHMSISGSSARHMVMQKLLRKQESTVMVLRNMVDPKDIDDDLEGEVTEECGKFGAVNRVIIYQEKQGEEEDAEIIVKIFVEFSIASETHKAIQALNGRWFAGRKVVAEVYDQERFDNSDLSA
UniProt P11216, sequence (P11216 whole entry, looked up): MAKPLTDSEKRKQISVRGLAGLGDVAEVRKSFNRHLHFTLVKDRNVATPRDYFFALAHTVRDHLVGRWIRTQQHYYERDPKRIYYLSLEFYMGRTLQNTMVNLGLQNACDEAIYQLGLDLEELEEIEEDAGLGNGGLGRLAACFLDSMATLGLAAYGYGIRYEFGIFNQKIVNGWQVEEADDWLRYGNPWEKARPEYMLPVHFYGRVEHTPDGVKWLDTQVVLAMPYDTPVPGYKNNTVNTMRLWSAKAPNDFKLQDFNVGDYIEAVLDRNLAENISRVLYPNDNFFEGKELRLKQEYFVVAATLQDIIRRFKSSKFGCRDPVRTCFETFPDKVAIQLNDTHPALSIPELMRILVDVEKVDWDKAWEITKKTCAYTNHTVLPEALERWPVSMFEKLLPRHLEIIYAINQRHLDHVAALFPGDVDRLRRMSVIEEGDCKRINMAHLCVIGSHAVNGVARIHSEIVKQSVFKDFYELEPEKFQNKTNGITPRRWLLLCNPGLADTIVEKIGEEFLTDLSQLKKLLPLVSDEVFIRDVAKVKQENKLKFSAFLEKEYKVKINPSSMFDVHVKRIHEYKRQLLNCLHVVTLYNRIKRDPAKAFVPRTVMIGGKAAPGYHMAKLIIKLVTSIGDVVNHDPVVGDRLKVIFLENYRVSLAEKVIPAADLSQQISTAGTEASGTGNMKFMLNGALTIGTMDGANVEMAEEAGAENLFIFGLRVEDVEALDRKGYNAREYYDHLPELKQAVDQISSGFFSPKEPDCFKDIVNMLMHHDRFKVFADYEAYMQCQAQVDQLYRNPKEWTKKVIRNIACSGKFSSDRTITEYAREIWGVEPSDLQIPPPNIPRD
UniProt Q9UG56, sequence (Q9UG56 whole entry, looked up): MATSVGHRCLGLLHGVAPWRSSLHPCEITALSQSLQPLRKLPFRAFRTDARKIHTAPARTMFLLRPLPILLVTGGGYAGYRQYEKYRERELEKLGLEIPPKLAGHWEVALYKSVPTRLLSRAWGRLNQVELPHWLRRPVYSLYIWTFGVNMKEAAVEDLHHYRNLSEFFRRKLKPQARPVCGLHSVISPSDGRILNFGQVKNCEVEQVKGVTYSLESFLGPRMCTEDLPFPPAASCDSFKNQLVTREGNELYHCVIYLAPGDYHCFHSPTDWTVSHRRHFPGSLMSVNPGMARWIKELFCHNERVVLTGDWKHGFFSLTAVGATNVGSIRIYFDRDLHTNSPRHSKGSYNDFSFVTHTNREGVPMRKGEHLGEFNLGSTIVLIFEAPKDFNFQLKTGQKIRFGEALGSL
UniProt Q93096, sequence (Q93096 whole entry, looked up): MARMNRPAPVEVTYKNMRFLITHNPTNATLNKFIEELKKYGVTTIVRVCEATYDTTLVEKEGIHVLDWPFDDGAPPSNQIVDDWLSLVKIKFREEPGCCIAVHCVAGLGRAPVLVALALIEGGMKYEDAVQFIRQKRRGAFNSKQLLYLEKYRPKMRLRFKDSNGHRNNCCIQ
UniProt Q9Y5K3, sequence (Q9Y5K3 whole entry, looked up): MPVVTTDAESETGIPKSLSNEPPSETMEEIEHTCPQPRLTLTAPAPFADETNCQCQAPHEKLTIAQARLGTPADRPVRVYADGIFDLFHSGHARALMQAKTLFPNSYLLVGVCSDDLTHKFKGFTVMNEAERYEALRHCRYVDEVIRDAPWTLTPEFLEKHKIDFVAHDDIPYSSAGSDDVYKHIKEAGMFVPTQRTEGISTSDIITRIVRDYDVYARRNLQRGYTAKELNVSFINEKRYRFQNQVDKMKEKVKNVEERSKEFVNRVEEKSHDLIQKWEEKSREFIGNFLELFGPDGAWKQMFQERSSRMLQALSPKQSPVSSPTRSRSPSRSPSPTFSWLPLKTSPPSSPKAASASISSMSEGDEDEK
UniProt Q29RF7, sequence (Q29RF7 whole entry, looked up): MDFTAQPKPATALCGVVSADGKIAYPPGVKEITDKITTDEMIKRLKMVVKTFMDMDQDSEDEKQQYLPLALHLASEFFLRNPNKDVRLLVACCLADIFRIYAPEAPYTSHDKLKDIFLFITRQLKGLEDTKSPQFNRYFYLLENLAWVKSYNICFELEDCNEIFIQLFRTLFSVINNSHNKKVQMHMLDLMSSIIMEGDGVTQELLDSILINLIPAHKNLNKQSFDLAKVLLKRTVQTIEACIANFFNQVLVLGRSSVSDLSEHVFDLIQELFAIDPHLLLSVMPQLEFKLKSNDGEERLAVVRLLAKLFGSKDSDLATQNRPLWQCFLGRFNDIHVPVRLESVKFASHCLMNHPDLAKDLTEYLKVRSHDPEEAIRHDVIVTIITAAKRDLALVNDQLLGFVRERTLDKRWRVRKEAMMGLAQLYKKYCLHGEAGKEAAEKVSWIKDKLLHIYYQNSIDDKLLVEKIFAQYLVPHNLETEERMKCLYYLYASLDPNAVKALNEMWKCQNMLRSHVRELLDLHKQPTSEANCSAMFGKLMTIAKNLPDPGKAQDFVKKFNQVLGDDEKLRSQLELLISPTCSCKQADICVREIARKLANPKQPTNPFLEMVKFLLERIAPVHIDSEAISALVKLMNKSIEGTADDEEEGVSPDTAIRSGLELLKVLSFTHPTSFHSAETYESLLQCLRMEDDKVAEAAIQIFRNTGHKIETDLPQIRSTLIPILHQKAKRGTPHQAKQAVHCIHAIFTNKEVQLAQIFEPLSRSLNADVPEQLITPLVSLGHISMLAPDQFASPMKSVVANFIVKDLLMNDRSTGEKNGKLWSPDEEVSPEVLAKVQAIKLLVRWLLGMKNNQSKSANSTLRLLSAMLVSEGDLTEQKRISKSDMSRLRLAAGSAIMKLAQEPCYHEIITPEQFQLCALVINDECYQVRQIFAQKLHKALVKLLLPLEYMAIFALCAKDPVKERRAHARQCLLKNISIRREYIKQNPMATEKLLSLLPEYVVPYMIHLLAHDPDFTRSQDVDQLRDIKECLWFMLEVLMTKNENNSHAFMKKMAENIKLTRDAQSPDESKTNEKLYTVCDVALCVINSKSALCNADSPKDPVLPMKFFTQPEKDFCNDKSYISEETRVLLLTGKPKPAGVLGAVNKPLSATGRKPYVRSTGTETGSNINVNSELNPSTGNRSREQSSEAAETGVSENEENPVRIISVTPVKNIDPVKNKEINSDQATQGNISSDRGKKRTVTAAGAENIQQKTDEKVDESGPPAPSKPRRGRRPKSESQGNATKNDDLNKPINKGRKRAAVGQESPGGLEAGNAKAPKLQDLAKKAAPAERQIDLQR

Row | Target | log2 fold change (IRAK-1-4 Inhibitor I) | log2 fold change (ibrutinib) | log2 fold change [1] | log2 fold change (ralimetinib) | log2 fold change [2] | log2 fold change [3] | log2 fold change [4] | log2 fold change (pinometostat) | log2 fold change [5] | log2 fold change [6] | log2 fold change [7] | log2 fold change [8] | log2 fold change [9] | log2 fold change [10] | log2 fold change (Nexturastat A) | log2 fold change (vemurafenib) | log2 fold change [11] | log2 fold change [12] | log2 fold change (givinostat) | log2 fold change (barasertib)
1 | PISD (UniProt Q9UG56) | -0.013 (inactive) | -0.038 (inactive) | -0.068 (inactive) | 0.02 (inactive) | -0.066 (inactive) | 0.001 (inactive) | 0.005 (inactive) | -0.013 (inactive) | -0.039 (inactive) | 0.147 (inactive) | -0.015 (inactive) | 0.002 (inactive) | 0.013 (inactive) | 0.085 (inactive) | 0.022 (inactive) | -0.068 (inactive) | 0.049 (inactive) | 0.009 (inactive) | 0.024 (inactive) | 0.026 (inactive)
2 | PUF60 (UniProt Q9UHX1) | -0.11 (inactive) | -0.018 (inactive) | -0.352 (active) | 0.049 (inactive) | -0.016 (inactive) | -0.235 (active) | -0.003 (inactive) | -0.016 (inactive) | 0.001 (inactive) | 0.016 (inactive) | 0.046 (inactive) | -0.018 (inactive) | 0.043 (inactive) | 0.022 (inactive) | -0.003 (inactive) | 0.034 (inactive) | 0.14 (inactive) | 0.009 (inactive) | 0.022 (inactive) | 0.025 (inactive)
3 | PDS5A (UniProt Q29RF7) | -0.168 (inactive) | -0.041 (inactive) | -0.063 (inactive) | -0.012 (inactive) | -0.344 (inactive) | -0.61 (inactive) | 0.272 (inactive) | 0.045 (inactive) | 0.221 (inactive) | -0.103 (inactive) | 0.093 (inactive) | -0.109 (inactive) | 0.012 (inactive) | 0.12 (inactive) | 0.057 (inactive) | 0.143 (inactive) | 0.294 (inactive) | 0 (inactive) | 0.208 (inactive) | 0.275 (inactive)
4 | PTP4A1 (UniProt Q93096) | -0.011 (inactive) | -0.05 (inactive) | 0.092 (inactive) | -0.096 (inactive) | 0.013 (inactive) | -0.049 (inactive) | -0.062 (inactive) | -0.02 (inactive) | 0.008 (inactive) | -0.179 (inactive) | -0.007 (inactive) | -0.005 (inactive) | 0.023 (inactive) | 0.023 (inactive) | 0.002 (inactive) | 0 (inactive) | 0.062 (inactive) | -0.024 (inactive) | -0.003 (inactive) | 0.035 (inactive)
5 | PYGB (UniProt P11216) | -0.029 (inactive) | 0.037 (inactive) | -0.246 (active) | -0.025 (inactive) | 0.025 (inactive) | 0.01 (inactive) | 0.005 (inactive) | 0.011 (inactive) | 0.055 (inactive) | 0.087 (inactive) | -0.284 (active) | 0.015 (inactive) | 0.008 (inactive) | 0.005 (inactive) | -0.074 (inactive) | 0.009 (inactive) | -0.023 (inactive) | -0.044 (inactive) | 0.012 (inactive) | 0.001 (inactive)
6 | PCYT1B (UniProt Q9Y5K3) | 0.014 (inactive) | -0.029 (inactive) | -0.072 (inactive) | 0.011 (inactive) | 0.001 (inactive) | -0.172 (inactive) | 0.027 (inactive) | -0.011 (inactive) | 0.058 (inactive) | -0.12 (inactive) | 0.007 (inactive) | 0.022 (inactive) | 0.011 (inactive) | 0.034 (inactive) | -0.06 (inactive) | 0.022 (inactive) | 0.049 (inactive) | -0.031 (inactive) | 0.038 (inactive) | 0.048 (inactive)
7 | PSMC6 (UniProt P62333) | -0.026 (inactive) | 0 (inactive) | 0.044 (inactive) | 0.019 (inactive) | 0.093 (inactive) | 0.077 (inactive) | -0.206 (inactive) | 0.01 (inactive) | 0.075 (inactive) | -0.01 (inactive) | 0 (inactive) | 0.022 (inactive) | -0.034 (inactive) | -0.043 (inactive) | 0.034 (inactive) | -0.067 (inactive) | -0.069 (inactive) | 0.01 (inactive) | -0.081 (inactive) | -0.055 (inactive)
8 | PECAM1 (UniProt P16284) | 0.021 (inactive) | 0.004 (inactive) | -0.031 (inactive) | -0.002 (inactive) | -0.082 (inactive) | 0.141 (inactive) | -0.057 (inactive) | 0.012 (inactive) | 0.039 (inactive) | 0.261 (active) | -0.092 (inactive) | -0.019 (inactive) | -0.013 (inactive) | -0.113 (inactive) | 0.068 (inactive) | -0.049 (inactive) | 0.004 (inactive) | -0.015 (inactive) | 0.01 (inactive) | 0.028 (inactive)
9 | PHKA2 (UniProt P46019) | 0.053 (inactive) | -0.095 (inactive) | 0.049 (inactive) | 0.011 (inactive) | -0.1 (inactive) | -0.143 (inactive) | 0.065 (inactive) | 0.138 (inactive) | 0.176 (inactive) | 0.028 (inactive) | 0.028 (inactive) | 0 (inactive) | 0.028 (inactive) | 0.053 (inactive) | -0.038 (inactive) | -0.014 (inactive) | 0.052 (inactive) | -0.07 (inactive) | 0.048 (inactive) | 0.057 (inactive)

Reference: the supplement of paper PMC10849652
